Bioassay records as filed in PubChem BioAssay.
Shown are actives, neighbours in structure and some others; about 1.6% of the full set was active somewhere.
Vif imaging = inhibitors of HIV Vif. hit rate 0.35% among 340,000. HEK293T cells, Vif self-association by quenched fluorescence, imaging, 24 h. AID 602346. inhibition, % at 7.49 µM; in the data active = inhibition above about 50%, passing the limit was not always enough
ABCB6 inh MLPCN = human ABCB6 transporter inhibition | Q9NP58 | K562-ABCB6 porphyrin accumulation, flow cytometry, 1 h; hits give low values | fluorescence ratio to DMSO, % at 10 µM | hit rate 0.19% among 360,000;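 active = fluorescence ratio to DMSO below 75%, the collection mean minus 3 SD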;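 also: signal is porphyrin accumulated inside mitochondria; 100% equals median channel fluorescence of DMSO control wells; lower ratio means ABCB6 inhibition with less porphyrin fluorescence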
Target sequence (Q9NP58 whole entry, looked up): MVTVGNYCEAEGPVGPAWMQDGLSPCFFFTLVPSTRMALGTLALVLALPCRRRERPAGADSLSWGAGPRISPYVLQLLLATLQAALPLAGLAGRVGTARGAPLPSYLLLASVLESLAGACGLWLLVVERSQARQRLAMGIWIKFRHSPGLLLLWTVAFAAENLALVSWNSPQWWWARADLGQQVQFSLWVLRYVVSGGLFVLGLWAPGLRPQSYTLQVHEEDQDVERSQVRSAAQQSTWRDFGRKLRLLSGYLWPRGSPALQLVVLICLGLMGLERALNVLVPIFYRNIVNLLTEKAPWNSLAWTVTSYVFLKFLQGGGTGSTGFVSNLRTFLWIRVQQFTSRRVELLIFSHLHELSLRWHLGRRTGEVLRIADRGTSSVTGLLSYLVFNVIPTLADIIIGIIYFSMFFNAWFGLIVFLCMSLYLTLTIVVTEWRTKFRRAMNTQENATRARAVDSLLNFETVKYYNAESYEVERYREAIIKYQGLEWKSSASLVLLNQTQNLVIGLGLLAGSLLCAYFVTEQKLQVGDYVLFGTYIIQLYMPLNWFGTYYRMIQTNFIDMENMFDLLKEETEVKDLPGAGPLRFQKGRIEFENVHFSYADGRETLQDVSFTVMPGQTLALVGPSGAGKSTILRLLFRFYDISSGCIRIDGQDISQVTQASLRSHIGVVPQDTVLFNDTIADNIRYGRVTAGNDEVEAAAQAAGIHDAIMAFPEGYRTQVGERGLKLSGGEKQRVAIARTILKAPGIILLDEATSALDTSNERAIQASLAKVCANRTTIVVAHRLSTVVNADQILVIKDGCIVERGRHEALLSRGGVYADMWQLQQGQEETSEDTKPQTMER
Glyco luc inh = N-linked glycosylation inhibition. D54 ERlucT glycosylation luciferase reporter, 24 h; percent of 100 nM tunicamycin response. hit rate 0.23% among 360,000. AID 588692. reporter increase, % at 12.5 µM;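 active = mean luciferase reporter signal, scaled so untreated is 0 and the glycosylation-blocking control 100, at or above a set limit in every replicate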;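 also: luciferase carries N-glycosylation sites so blocking glycosylation raises the light; 0% = median of neutral control wells and 100% = median of 100 nM tunicamycin wells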
Myeloid diff MLP = compounds promoting myeloid differentiation; ER-HoxA9 myeloid progenitors, lysozyme-GFP differentiation, flow cytometry; calls only at 10 µM; hit rate 1% among 360,000;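 active = normalized GFP-positive differentiation at or above the plate's own cutoff, the solvent-only control mean plus 3 SD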;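 also: cells exposed to compound for four days before flow analysis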
RAD54 inh = inhibitors of human RAD54 branch migration | hit rate 0.14% among 360,000 | inhibition, % at 10.4 µM | Q92698 | AID 602329 | RAD54 Holliday junction branch migration, FAM/BHQ fluorescence;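 active = mean normalized replicate activity at least 40 and at least half of replicates scoring 40 or more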;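 also: 0% = median of neutral control wells and 100% = median of positive control wells; inhibitors cause a drop in the FAM fluorescence signal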
Myeloid diff = promotes myeloid progenitor differentiation | shares compounds with Myeloid diff MLP | ER-HoxA9 myeloid progenitors, GFP/Mac1 double-positive flow | calls only | hit rate 2% among 2,300;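 active = share of green or green-and-red cells above 9 and 9% in run 1 or 4 and 3% in run 2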
GFP autofluor = compound fluorescence in myeloid differentiation counter-screen; shares compounds with Myeloid diff MLP; ER-HoxA9 myeloid progenitors, no estrogen, GFP autofluorescence flow cytometry; vehicle wells 0%, positive control 100%; fluorescence response, % (concentration not given with the values); hit rate 7.4% among 2,300; AID 651707;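 active = over 5% cells positive for green fluorescent reporter, or over 2% positive for both it and APC stain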;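 also: range taken on the double positive population between DMSO and positive control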
Numbers without * were called inactive.

`Cc1cc(NC(=O)c2noc3c2CCCC3)n(-c2ccccc2)n1` gave Vif imaging 2.5, ABCB6 inh MLPCN 107.0, Glyco luc inh -1.8, Myeloid diff MLP active, RAD54 inh 3.4, Myeloid diff inactive and GFP autofluor 0.0.
For COc1cccc(NC(=O)N(C)C[C@@H]2Oc3ncc(C#Cc4ccc(F)cc4)cc3C(=O)N([C@@H](C)CO)C[C@@H]2C)c1 the results were RAD54 inh -7.4.
`Cc1ccc(S(=O)(=O)Nc2ccc3c(c2)CC(=O)N([C@H](C)CO)C[C@@H](C)[C@@H](CN(C)S(=O)(=O)c2cn(C)cn2)O3)cc1` gave RAD54 inh 2.0.
NC(=O)Nc1ccc(Oc2c(F)c(F)c(F)c(F)c2F)cc1 was read as Vif imaging 6.8, ABCB6 inh MLPCN 115.0, Glyco luc inh -3.3, Myeloid diff MLP inactive, RAD54 inh -0.4, Myeloid diff inactive and GFP autofluor 0.2.
Screening O=C(CSc1ccc2ccccc2c1)Nn1cnnc1 returned Vif imaging 4.2, ABCB6 inh MLPCN 96.0, Glyco luc inh 0.3, Myeloid diff MLP inactive and RAD54 inh -2.8.
Screening COC(=O)c1ccc(NC(=O)Nc2ccccc2C)cc1 returned Vif imaging -4.4, ABCB6 inh MLPCN 98.0, Glyco luc inh -0.5, Myeloid diff MLP inactive, Myeloid diff inactive and GFP autofluor 0.6.
C[C@@H]1CN([C@H](C)CO)C(=O)CCCn2nncc2CO[C@@H]1CN(C)C(=O)Nc1cccc(C(F)(F)F)c1 was read as RAD54 inh -1.2.
CC(=O)CSc1ncnc2nc[nH]c12 was read as Vif imaging -17.6, ABCB6 inh MLPCN 106.0, Glyco luc inh 5.3, Myeloid diff MLP inconclusive and RAD54 inh 1.8.
Screening O=C(CNC(=O)c1ccc(Oc2ccccc2)cc1)OC1CCCCC1=O (stereo unspecified) returned Vif imaging -8.4, ABCB6 inh MLPCN 92.0, Glyco luc inh -1.1, Myeloid diff MLP active, RAD54 inh -6.4, Myeloid diff inactive and GFP autofluor 0.3.
For CN1CCN(c2ccccc2/C=C2/C(=O)Nc3ccccc32)CC1 the results were Vif imaging -2.5, ABCB6 inh MLPCN 98.0, Glyco luc inh -4.0, Myeloid diff MLP inactive, RAD54 inh 5.9, Myeloid diff inactive and GFP autofluor 82.7*.
Cc1c(NC(=O)C(C)Sc2nc3ccccc3c(=O)n2CCO)c(=O)n(-c2ccccc2)n1C (stereo unspecified) was read as Vif imaging 1.2, ABCB6 inh MLPCN 100.0, Glyco luc inh 0.9, Myeloid diff MLP inactive, RAD54 inh -4.4, Myeloid diff inactive and GFP autofluor 0.0.
For NC(Cc1ccc(Cl)cc1)c1csc(NC(=O)NCCc2ccccc2)n1 (stereo unspecified) the results were Vif imaging -8.5, ABCB6 inh MLPCN 99.0, Glyco luc inh -2.5, Myeloid diff MLP inactive and RAD54 inh 10.3.
Screening Cc1cccc(S(=O)(=O)N2CC[C@@H]3[C@H]2c2cc(C#Cc4cccnc4)ccc2N[C@@H]3CO)c1 returned RAD54 inh 1.0.
O=C(NCC[C@@H]1CC[C@@H](NS(=O)(=O)c2ccccc2)[C@@H](CO)O1)c1ccc2c(c1)OCO2 was read as RAD54 inh 1.7.
For CC(C)(C)c1ccc(NC(=O)CC2(C(F)(F)F)OCCO2)cc1 the results were Vif imaging -2.2, ABCB6 inh MLPCN 101.0, Glyco luc inh -1.9, Myeloid diff MLP inactive, RAD54 inh 0.1, Myeloid diff inactive and GFP autofluor 1.9.
For COc1ccc(N(CC(=O)Nc2cc(OC)ccc2OC)S(C)(=O)=O)cc1 the results were Vif imaging -2.7, ABCB6 inh MLPCN 100.0, Glyco luc inh 0.2, Myeloid diff MLP inactive, Myeloid diff inactive and GFP autofluor 0.2.
Screening O=C(C[C@H]1C[C@H]2c3cc(NC(=O)Nc4ccccc4F)ccc3O[C@H]2[C@@H](CO)O1)NC1CCCC1 returned RAD54 inh -0.2.
`O=C(NCCO)/C(=C\c1ccc([N+](=O)[O-])o1)NC(=O)c1ccccc1` gave Vif imaging 2.6, ABCB6 inh MLPCN 99.0, Glyco luc inh 3.8, Myeloid diff MLP inactive, Myeloid diff inactive and GFP autofluor 0.0.
`NC(Cc1ccc(Cl)cc1)c1csc(NC(=O)NCC2CCCCC2)n1` (stereo unspecified) gave ABCB6 inh MLPCN 101.0, Glyco luc inh -14.8, Myeloid diff MLP active, RAD54 inh -2.2, Myeloid diff inactive and GFP autofluor 1.0.
COC(=O)[C@H](CCSC)NC(=O)NCc1cccs1 was read as Vif imaging 0.8, ABCB6 inh MLPCN 106.0, Glyco luc inh 0.8, Myeloid diff MLP inactive, RAD54 inh 3.4, Myeloid diff inactive and GFP autofluor 0.3.
`COC(=O)c1c(NC(=O)c2ccccc2)sc2c1CC(C)(C)NC2(C)C` gave Vif imaging 10.1, ABCB6 inh MLPCN 100.0, Glyco luc inh -1.8, Myeloid diff MLP inactive and RAD54 inh 3.9.
CC1CC2(CCCCC2)Nc2c1ccc1ccccc21 (stereo unspecified) was read as Vif imaging -18.3, ABCB6 inh MLPCN 101.0, Glyco luc inh 5.9, Myeloid diff MLP active, RAD54 inh -1.9, Myeloid diff inactive and GFP autofluor 11.7*.
For Cc1cc(NC(=O)/C=C/c2ccccc2Cl)no1 the results were Vif imaging 0.1, ABCB6 inh MLPCN 97.0, Glyco luc inh -0.2, Myeloid diff MLP inactive, Myeloid diff inactive and GFP autofluor 0.6.
`COc1cc2nc(CN(C)Cc3nc4ccccc4c(=O)[nH]3)[nH]c(=O)c2cc1OC` gave ABCB6 inh MLPCN 104.0, Glyco luc inh 2.7, Myeloid diff MLP inactive, RAD54 inh -13.2, Myeloid diff inactive and GFP autofluor 0.4.
CCC1S/C(=C(\C#N)C(N)=O)N(c2ccc(F)cc2)C1=O (stereo unspecified) was read as Vif imaging 3.5, ABCB6 inh MLPCN 84.0, Glyco luc inh 1.5, Myeloid diff MLP inactive and RAD54 inh -13.6.
`N#Cc1nc(-c2cccs2)oc1NCc1ccccc1` gave Vif imaging -6.0, ABCB6 inh MLPCN 102.0, Glyco luc inh -3.1, Myeloid diff MLP inactive and RAD54 inh 7.2.
Screening Cc1ccc2c(c1)N(C)/C(=C/c1cccc[n+]1C)S2 returned ABCB6 inh MLPCN 521.0, Glyco luc inh 24.9, Myeloid diff MLP inconclusive and RAD54 inh 34.0.
OC(c1ccccc1)(c1ccccc1)C1CCN(CCCOc2ccc3c(c2)CCCC3)CC1 was read as ABCB6 inh MLPCN 98.0, Myeloid diff MLP active, Myeloid diff inactive and GFP autofluor 0.0.
